SMILES strings stand for the structures. Values joined by “and” are separate entries in the source; they are usually repeats but may differ in a detail not shown here. Equal entries are not always repeated. Screen size: about 16,000 compounds; about 2,600 (16%) were called active. About 20% were inconclusive and are not listed. This excerpt belongs to a sample that is enriched for actives. A number with no mark means an inactive call. The call rests on the fitted dose curve; in most records, active means well fitted curve in the direction sought with a large enough effect; inconclusive means small, poorly fitted or top-dose-only effect, or effect the other way; inactive means no such curve, though single readings can be large or run the other way.
On the % scale 0 is the no-effect control and ±100 the full control effect.

Cytochrome P450 2D6 (Homo sapiens), sequence (P10635 whole entry, looked up): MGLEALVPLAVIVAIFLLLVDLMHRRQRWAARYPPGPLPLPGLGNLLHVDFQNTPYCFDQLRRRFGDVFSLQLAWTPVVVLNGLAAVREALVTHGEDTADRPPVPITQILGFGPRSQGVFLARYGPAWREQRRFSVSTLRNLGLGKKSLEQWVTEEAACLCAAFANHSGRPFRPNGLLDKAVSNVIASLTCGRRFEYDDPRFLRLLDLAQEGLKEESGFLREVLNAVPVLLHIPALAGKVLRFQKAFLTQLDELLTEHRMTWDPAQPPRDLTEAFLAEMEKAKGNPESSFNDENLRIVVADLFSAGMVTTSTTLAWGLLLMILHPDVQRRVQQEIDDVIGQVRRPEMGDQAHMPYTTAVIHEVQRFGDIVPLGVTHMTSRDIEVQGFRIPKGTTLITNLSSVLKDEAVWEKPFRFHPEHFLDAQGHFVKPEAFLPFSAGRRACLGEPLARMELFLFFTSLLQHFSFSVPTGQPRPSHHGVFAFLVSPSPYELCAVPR

This experiment has as its target Cytochrome P450 2D6 (Homo sapiens) (UniProt P10635). In words: Cytochrome panel assay with activity outcomes. The settings on record: recombinant CYP, pro-luciferin dealkylation, luminescence, p450-cyp2d6; series mostly up to 57.1 µM; activity, negative = inhibition: at the top concentration.
As for `c1cncc(CNCCN2CCNCC2)c1`, the activity, negative = inhibition was -5.64% [at 11.4 µM].

Take `COc1cc(CN2CCN(C(=O)COc3ccccc3)CC2)cc(OC)c1OC`: the “activity, negative = inhibition” value was -3.69%.

Consider `CCN1C[C@]2(C)CC[C@@H](O)[C@]34[C@@H]5CC6[C@@H](OC)C[C@@](O)([C@H]5[C@@H]6O)[C@@H](C[C@@H]23)[C@H]14`, for which the “activity, negative = inhibition” value is 3.37%.

On to `COc1ccc(C2SCC(=O)Nc3c2c(C)nn3C2CCOC(C)(C)C2)cc1` (configuration not stated), for which the “activity, negative = inhibition” value was 6.24%.

Turning to `CN(C)C(=O)Oc1cccc([N+](C)(C)C)c1`, the “activity, negative = inhibition” value is -2.57% [at 25.6 µM].

Consider `CN1CCC(c2c[nH]c3ccc(O)cc23)CC1`, for which the “activity, negative = inhibition” value is -0.301%.

Regarding `CCCCCCCCCCCCCC(=O)O[C@H]1[C@@H](C)[C@@]2(O)[C@@H](C=C(CO)C[C@]3(O)C(=O)C(C)=C[C@@H]23)C2C(C)(C)[C@]21OC(C)=O` (some centres not stated), the “activity, negative = inhibition” value was -9.86%.

Turning to `O=C(O)[C@H]1[O][Sb][O][C@@H](C(=O)O)C1O` (some centres not stated), the activity, negative = inhibition was -8.1% [at 11.4 µM].

Regarding `CCn1cnc2c(Nc3cccc(Cl)c3)nc(N[C@@H]3CCCC[C@H]3N)nc21`, the AC50 is 25.1 µM (active).

Consider `O=C1NCN(c2ccccc2)C12CCN(C[C@H]1COc3ccccc3O1)CC2`, for which the AC50 was 0.0631 µM (active).

In the case of `Cn1c(O)c(C(c2ccccn2)c2c(O)n(C)c(=S)[nH]c2=O)c(=O)[nH]c1=S`, the “activity, negative = inhibition” value was 12.2%.

Regarding `CC[n+]1c(/C=C/N(C)c2ccccc2)sc2ccc(Cl)cc21`, the AC50 is 0.0112 µM (active).

For the compound `Cc1oc(-c2ccccc2F)nc1CS(=O)CC(=O)N1CCC2(CC1)OCCO2` (configuration not stated), the “activity, negative = inhibition” value is 7.67%.

Regarding `O=C(O)c1nn(Cc2ccc(Cl)cc2Cl)c2ccccc12`, the “activity, negative = inhibition” value is 0.0532%.

Consider `CCCCn1c(O)c(C(CC)=Nc2ccc(OC)cc2OC)c(=O)[nH]c1=O`, for which the AC50 was 12.6 µM (active).

Turning to `N[C@H](Cc1c[nH]c2ccccc12)P(=O)(O)O`, the “activity, negative = inhibition” value is -0.254% [at 11.4 µM].

With `C[C@@]12CC[C@@H]3[C@H](CCC4=CC(=O)CC[C@]43C)[C@@H]1CC[C@@H]2C(=O)Cn1cnc2c(=S)nc[nH]c21`, the “activity, negative = inhibition” value is 7.22% [at 11.4 µM].

As for `O=[N+]([O-])c1cc(O)c(O)c([N+](=O)[O-])c1`, the “activity, negative = inhibition” value is 5.33%.

Take `O=c1[nH]c(=O)n([C@H]2C[C@H](O)[C@H](CO)O2)cc1/C=C\Br`: the “activity, negative = inhibition” value is -3.53%.

Regarding `COC1=C(C)C(=O)c2c(c(COC(N)=O)c3n2C[C@@H]2[C@@H]3N2C)C1=O` (some centres not stated), the AC50 is 1.58 µM (active).

In the case of `C/C(=N\OC(=O)NC(C)C)c1sc(-c2ccccc2)nc1C`, the AC50 entry was “inactive”.

Consider `Clc1cccc(N2CCNCC2)c1`, for which the AC50 was 25.1 µM (active) and 3.98 µM (active).

Turning to `N#C/C(=C\c1ccc(O)c(O)c1)C(=O)NCCCNC(=O)/C(C#N)=C/c1ccc(O)c(O)c1`, the “activity, negative = inhibition” value is -4.88%.

For the compound `COCCCN1Cc2ccccc2C1=N`, the AC50 was 12.6 µM (active).

`CNC[C@H](O)c1ccc(O)cc1`: the activity, negative = inhibition was 2.97% [at 25.6 µM].

`COc1ccc2c(c1)CCC1[C@@H]2CCC2(C)[C@@H](NCCCCCCN3C(=O)C=CC3=O)CC[C@@H]12` (some centres not stated): the AC50 was 10 µM (active).

For `COc1cc(-c2ccc(=O)[nH]n2)ccc1OC(F)F`, the “activity, negative = inhibition” value was -0.446% [at 25.6 µM].

Turning to `CNC[C@H](O)c1ccc(OC(=O)C(C)(C)C)c(OC(=O)C(C)(C)C)c1`, the activity, negative = inhibition was -6.95% [at 25.6 µM].

On to `Nc1nc(N)c(Cn2ccnc2)c(=O)[nH]1`, for which the activity, negative = inhibition is -11.4% [at 11.4 µM].

With `CCOC(=O)c1ncn2c1[C@H]1CCCN1C(=O)c1cc(OC)ccc1-2`, the “activity, negative = inhibition” value is -2.39%.

Regarding `CN(C)[C@@H]1C(=O)C(C(N)=O)=C(O)[C@]2(O)C(=O)C3=C(O)c4c(O)cccc4[C@@](C)(O)[C@H]3[C@H](O)[C@@H]12`, the activity, negative = inhibition is 0.652% [at 25.6 µM].

As to `Cc1nc(-c2ccc(-c3ccc(C(=O)N4CCc5cc6c(cc54)C4(CCN(C)CC4)CO6)cc3)c(C)c2)no1`, the AC50 is 31.6 µM (active).

Regarding `NCCP(=O)(O)O`, the activity, negative = inhibition was 19.4% [at 11.4 µM].

For `COC(=O)C[C@](O)(CCCC(C)(C)O)C(=O)O[C@@H]1C(OC)=C[C@]23CCCN2CCc2cc4c(cc2[C@H]13)OCO4`, the AC50 result is “inactive”.

With `O=C(c1ccco1)N1CCC[C@@]2(CCN(Cc3ccncc3)C2)C1`, the AC50 is 12.6 µM (active).

As to `CC(C)[N+](C)(CCOC(=O)C1c2ccccc2Oc2ccccc21)C(C)C`, the concentration at half-maximal activity (AC50) is 31.6 µM (active) and 1.26 µM (active).

On to `CC[C@]1(OC(=O)CN)C(=O)OCc2c1cc1n(c2=O)Cc2cc3ccccc3nc2-1`, for which the “activity, negative = inhibition” value is -0.998% [at 11.4 µM].

With `CN1CC[C@@]2(CCCN(C(=O)Oc3ccccc3)C2)C1`, the “activity, negative = inhibition” value is -12.1%.

Regarding `CC[N+](CC)(CC)CCOc1cccc(OCC[N+](CC)(CC)CC)c1OCC[N+](CC)(CC)CC`, the “activity, negative = inhibition” value was 2.95%.

In the case of `COc1cc2c3cc1Oc1c(O)c(OC)cc4c1[C@@H](Cc1ccc(cc1)Oc1cc(ccc1O)C[C@H]3N(C)CC2)N(C)CC4`, the “activity, negative = inhibition” value is 0.972% [at 11.4 µM].

For the compound `NC[C@@H](Cc1ccccc1)P(=O)(O)O`, the activity, negative = inhibition was -3.95% [at 11.4 µM].

`C[C@@H](COc1ccccc1)N(CCCl)Cc1ccccc1`: the AC50 is 1.58 µM (active).

In the case of `Ic1ccccc1CN[C@@H]1C2CCN(CC2)[C@H]1C(c1ccccc1)c1ccccc1`, the AC50 was 0.0631 µM (active).

In the case of `O=[N+]([O-])c1ccc(N2CCNCC2)cc1NC1CC1`, the “activity, negative = inhibition” value is -26.8%.

In the case of `O=C(O)[C@@H](O)[C@@H](O)[C@@H]1[O][Sb][O][C@@H]1CO`, the activity, negative = inhibition was 12.5% [at 11.4 µM].

Take `NC(N)=NCCC[C@H](N)C(=O)O`: the “activity, negative = inhibition” value was 8.61%.

For `CN1[C@@H](C[C@@H](O)c2ccccc2)CCC[C@@H]1C[C@H](O)c1ccccc1`, the AC50 was 0.631 µM (active).

Regarding `CC(NCc1ccc(Cl)cc1)C(O)c1ccccc1` (configuration not stated), the AC50 is 0.0708 µM (active).

For the compound `Cc1nc2ccccc2cc1C[N+]12CN3CN(CN(C3)C1)C2`, the activity, negative = inhibition was -2.3% [at 11.4 µM].

Turning to `NC(=NCc1ccc(Cl)cc1)SCCCc1cnc[nH]1`, the AC50 is 12.6 µM (active).

For the compound `O=[N+]([O-])c1ccc(N2CCNCC2)cc1NCC1CCCO1` (configuration not stated), the “activity, negative = inhibition” value was -5.92%.

On to `NC(N)=Nc1ccc2[nH]c3c(c2c1)C[C@]1(O)[C@@H]2Cc4ccc(O)c5c4[C@]1(CCN2CC1CC1)[C@H]3O5`, for which the “activity, negative = inhibition” value is 2.41%.

As to `[N-]=[N+]=NCC(=O)c1c[nH]c(=O)[nH]c1=O`, the activity, negative = inhibition is 8.7% [at 11.4 µM].

Turning to `C=C(C)[C@H]1CN[C@H](C(=O)O)[C@@H]1CC(=O)O`, the “activity, negative = inhibition” value is -3.28%.

Consider `COc1cc2c(cc1OC)[C@@]13CCN4C=C5CCO[C@H]6CC(=O)N2[C@@H]1[C@@H]6[C@H]5C[C@H]43`, for which the activity, negative = inhibition was 9.01% [at 11.4 µM].

Turning to `N[C@@H](CSC1c2ccccc2-c2ccccc21)C(=O)O`, the activity, negative = inhibition was -14.3% [at 11.4 µM].

For `COc1cc(C=C(C#N)C#N)cc(O)c1O`, the “activity, negative = inhibition” value was -10.1%.

The values are drawn from PubChem BioAssay AID1851 (National Center for Advancing Translational Sciences (NCATS), 2009).
